Results on 13 compounds are retold here after PubChem BioAssay (NCATS).

Where “and” joins values, the source holds several entries; their conditions need not be identical. Identical values can stand only once. Records with an inconclusive call do not appear. Calls of active or inactive are those of the source. The call rests on the fitted dose curve.

The assay is described as follows: qHTS Assay for Lipid Storage Modulators (AID 1519). On activity change, negative = inhibition: on the % scale 0 is the no-effect control and ±100 the full control effect. To be noted: Drosophila S3 cells, BODIPY lipid droplet/cell ratio, laser cytometry, cells loaded with oleic acid. An excerpt: NIH Molecular Libraries Probe Production Centers Network [MLPCN]
NIH Chemical Genomics Center [NCGC]
Assay Submitter (PI): Beller, Mathias; Max-Planck-Institut fur Biophysikalische Chemie
NCGC Assay Overview: Storing lipids as a reservoir for energy or the anabolism of elementary metabolites is a common feature of probably all cells and is conserved from bacteria to humans. The universal cellular lipid storage organelle is the so-called lipid storage droplet (LD). Although ubiquitous, LDs share a simple structure composed of a hydrophobic core that harbors the storage lipids, which is shielded by a droplet-specific phospholipid monolayer to which proteins are attached. The current model of LD biogenesis involves an incorporation of the lipid core into the membrane leaflets of the endoplasmic reticulum (ER) followed by a subsequent budding-like maturation of a LD, which ultimately pinches off. Once released, LD volume can increase by localized lipogenesis or fusion of existing droplets. Storage lipids are re-mobilized enzymatically by lipase activity. Lipase regulation in the adipocyte is heavily studied and involves multiple components including catecholamine signaling, the LD-associated proteins Perilipin and comparative gene identification-58 (CGI-58) and at least two lipases named hormone sensitive lipase (HSL) and adipocyte triglyceride lipase (ATGL). LD regulation outside of the adipocyte is poorly understood and only few components are known. However, there is an urgent need to learn more about ectopic fat depots as mislocalized storage of lipids, for example in the liver or muscle, is an eminent health problem associated with insulin resistance or the metabolic syndrome. We developed a laser-scanning cytometer assay to enable 1,536-well screening and combined the results of the small molecules screen with an RNAi database based on lipid storage.
NCGC Assay Protocol Summary:
We dispensed 4 uL of cells at 1.25 x 10^6 cells/mL into LoBase Aurora COC 1,536-well plates (black walled, clear bottom) with a bottle-valve solenoid-based dispenser (Aurora) to obtain 5,000 cells/well. Triacsin C (Sigma-Aldrich T-4540), an inhibitor of long-chain fatty acyl CoA synthetase that blocks synthesis of triglycerides, was used as a positive control for lipid under-storage. A total of 23 nL of compound solution of different concentrations were transferred to the assay plates using a Kalypsys pin tool equipped with a 1,536-pin array containing 10-nL slotted pins (FP1S10, 0.457-mm diameter, 50.8 mm long; V&P Scientific). One microliter of oleic acid (400 uM) was added, and the plate was lidded with stainless steel rubber gasket lined lids containing pinholes. […] Fluorescence was detected by excitation of the fluorophores with a 488-nm laser on an Acumen Explorer (TTP Lab Tech). The total intensity in channel 1 (500-530 nm) reflected lipid droplet accumulation. […] The ratio of the total intensity in PMT channel 1 over total intensity of channel 3 was also calculated. Percent activity was computed relative to an internal control (100% inhibited lipid droplet deposition due to the presence of 20 uM Triacsin C), which was added to 32 wells/plate.
Background: Quantitative high-throughput screening tests each substance at several concentrations.

Where [1] appears, read: measured here: cell count channel max response.
The mark [2] stands for this setting: measured here: lipid channel max response.

For the compound `CN(C(=O)CN(CCO)CC(=O)N(C)C(C)(C)Cc1ccccc1)C(C)(C)Cc1ccccc1`, the activity change, negative = inhibition is -12.5% (inactive) (at 25.7 µM (top of the series)) and 4.59% (inactive) (at 57.5 µM (top of the series)). Further, the max response under setting [1] is -9.05% and 8.48%; the max response under setting [2] is -21.3% and 13.9%.
On to `OC(CCN1CCCCC1)(c1ccccc1)c1ccccc1`, for which the activity change, negative = inhibition by setting is: (at 25.7 µM (top of the series)) -4.82% (inactive); (at 57.5 µM (top of the series)) 3.44% (inactive). Besides, the max response under setting [1] is 1.42% and 9.61%; the max response under setting [2] is -4.61% and 14.1%.
Regarding `CN(C)CCCOc1nn(Cc2ccccc2)c2ccccc12`, the activity change, negative = inhibition (at 25.7 µM (top of the series)) was -3.69% (inactive). Also, the max response runs as follows: under setting [1], 1.49%; under setting [2], -2.83%.
Turning to `COc1c(C)c2c(c(O)c1C/C=C(\C)CCC(=O)O)C(=O)OC2`, the activity change, negative = inhibition (at 25.7 µM (top of the series)) is -1.1% (inactive). In addition, the max response by setting is: under setting [1], 6.28%; under setting [2], 5.14%.
As for `Oc1c(I)cc(Cl)c2cccnc12`, the activity change, negative = inhibition was -3.26% (inactive) (at 25.7 µM (top of the series)) and 2.97% (inactive) (at 57.5 µM (top of the series)). The max response runs as follows: under setting [1], -21.6% and -13.1%; under setting [2], -24.9% and -6.72%.
As to `CCN1CCC[C@H]1CNC(=O)c1c(OC)ccc(Br)c1OC`, where the note is “at 25.7 µM (top of the series)”, the activity change, negative = inhibition is -6.61% (inactive). Besides, the max response under setting [1] is -13.5% and the max response under setting [2] is -15.4%.
As for `O=C(O)c1cc2cc(Cc3cccnc3)ccc2o1`, the activity change, negative = inhibition (at 57.5 µM (top of the series)) is 4.53% (inactive). Moreover, the max response under setting [1] is 9.59% and the max response under setting [2] is 18.2%.
Turning to `N[C@@H](Cc1cnc[nH]1)C(=O)O`, the activity change, negative = inhibition (at 57.5 µM (top of the series)) is 2.39% (inactive). The max response runs as follows: under setting [1], -24.8%; under setting [2], -24.4%.
Taken in the same sequence, the figures for `COc1cc(OC)cc(OC)c1` were 0.768% (inactive), -0.306% and 3%.
As to `Cc1ccc(C(=O)C(C)CN2CCCCC2)cc1` (configuration not stated), the activity change, negative = inhibition (at 57.5 µM (top of the series)) is 1.11% (inactive). In addition, the max response under setting [1] was found to be 7.21% and the max response under setting [2] came out at 11.2%.
For `CN=C(NC#N)Nc1ccc(C2=NNC(=O)CC2C)cc1` (configuration not stated), the activity change, negative = inhibition (at 57.5 µM (top of the series)) was 2.25% (inactive). Besides, the max response under setting [1] was 14.7% and the max response under setting [2] is 17.1%.
Regarding `C/C=C(/C(=C/C)c1ccc(O)cc1)c1ccc(O)cc1`, the activity change, negative = inhibition (at 57.5 µM (top of the series)) was 15.3% (inactive). Moreover, the max response runs as follows: under setting [1], 6.35%; under setting [2], 27.9%.
The corresponding values for `CC(=O)Nc1c(I)cc(I)c(C(=O)O)c1I` are 5.69% (inactive), 5.35% and 12.7%.
